Consider 40 molecules from PubChem BioAssay (NCI).

This is part of a sample that, as a whole, favours compounds with a hit. Of some 83,000 tested, about 20% had one in any assay.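 Step 1: grow cells in 96-well plates. Step 2: add test compound at a single concentration. Step 3: incubate 48 h. Step 4: record percent growth.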 Values without a mark were called inactive. Calls of active or inactive are those of the source.

In the test the test system is SR leukemia. Nature of the test: NCI-60 one-dose screen, 48 h (100 = growth as untreated, 0 = no growth, -100 = all killed). As to conditions: 10 µM unless noted. The procedure: Growth inhibition of the SR human tumor cell line is measured as a screen for anti-cancer activity. Cells are grown in 96 well plates and exposed to the test compound for 48 hours. Compounds are tested at a single concentration, which is 10^-5 M for most compounds. The reported endpoint is percent growth (GI% or GIPRCNT), where numbers from 0 - 100% represent growth inhibition, and numbers from -100% - 0 represent cell death. For example, a value of 40 represents 60% growth inhibition. A value of 0 means no net growth occurred over the course of the experiment. A value of -40 indicates 40% of cells at the beginning of the experiment died by the end of the experiment. A value of -100 means all cells are dead at the end of the experiment.
NCI-60 Human Tumor Cell Lines Screen was performed using the standard one-dose NCI protocol, which is described in more detail at https://dtp.cancer.gov/discovery_development/nci-60/default.htm.
Compounds with GIPRCNT values below 10 were considered active. Activity score was based on GIPRCNT using the following formula: […]
Score is 0 for GIPRCNT values of 100 or above, 50 for GIPRCNT values of 0, and 100 for GIPRCNT values of -100.
For `O=Cc1cc2ccccc2nc1Oc1ccc(C(F)(F)F)cc1`, the growth is 23.6%.
As for `CCN(CC)c1ccc(/C=N/NC(=O)CSc2nc3ccccc3c(=O)n2Cc2ccc(S(N)(=O)=O)cc2)c(O)c1`, the growth is 10.4%.
With `C#CCNC(=O)[C@H](Cc1ccccc1)NC(=O)[C@]12CC[C@@H](C(=C)C)[C@@H]1[C@H]1CC[C@@H]3[C@@]4(C)CCC(=O)C(C)(C)[C@@H]4CC[C@@]3(C)[C@]1(C)CC2` the figure was 42%.
With `Nc1ccccc1NC(=O)c1ccc(-n2nc(-c3ccccc3)c3ccccc32)cc1` the figure was 48.6%.
With `O=C(/C=C(/C=C/c1coc2ccccc12)OB(F)F)/C=C/c1coc2ccccc12` the figure was 48.8%.
As for `COc1cc(/C=N/NC(=O)c2cnn3c2NC(c2ccccc2)C3)ccc1OCc1ccccc1` (stereo not given), the growth was 0.0936% (active).
The figure for `OC(c1cccc(C(F)(F)F)c1)c1cnccc1NC1CCCCC1` (stereo not given) is 51.6%; for `N#C/C(=C\c1ccc(Cl)cc1)n1nnc2cc(F)c(F)cc21` it is 5.64% (active).
Consider `COc1ccc(C(=O)NNc2nc(Cl)nc(N3CCN(C(c4ccccc4)c4ccccc4)CC3)n2)cc1`, for which the growth is -29.6% (active).
As to `CCOC(=O)c1cc(C(=O)c2cc(OC)cc(OC)c2)n2ccc3ccccc3c12`, the growth is 116%.
On to `COc1cc2c(=O)n(CCN)c3c4cc5c(cc4ccc3c2cc1OC)OCO5`, for which the growth was -26% (active).
With `COc1ccccc1/C=C1\Oc2cc(OCCN3CCCC3)ccc2C1=O` the figure was -8.89% (active); with `NS(=O)(=O)c1ccc(CCN2C(=O)C3C(C2=O)C2(Cl)C(Cl)=C(Cl)C3(Cl)C2(Cl)Cl)cc1` (stereo not given), 98.1%.
With `O=C(C1CCC1)N1N=C(c2ccc(-n3ccc(C(F)(F)F)n3)cc2)CC1c1ccc[nH]1` (stereo not given) the figure was 81.9%; with `CCN1CCN(CCNc2nccc(-c3c(-c4cccc(OC)c4)nc4occn34)n2)S1(=O)=O`, 96.3%; with `CNC(=O)c1cc(Cn2nc(C)c(NC(=O)Nc3ccc(Cl)c(C(F)(F)F)c3)c2C)ccn1`, 91.9%.
With `COc1ccc(C(=O)c2cc(C)c(OC)c(C)c2)c(OC)c1N(C(=O)CCl)C(=O)CCl` the figure was 21%; with `C=C1C(=O)O[C@H]2[C@H]1CC/C(CNC(=O)CCc1ccc(OC)cc1)=C\CC[C@@]1(C)O[C@@H]21`, 14.3%.
As to `N#CC1C(C#N)C2c3ccccc3C=CN2C1C(=O)c1ccc(Br)cc1` (stereo not given), the growth is 99.9%.
The figure for `COc1cc(NCCCCCNC(C)(C)C)c2ncccc2c1` is 113%; for `COc1cc(/C=C2\COc3ccc(-c4ccccc4)cc3C2=O)cc(OC)c1` it is 58.5%.
`OCc1cnc2ccccc2c1NC1CCCCCC1`: the growth is 91.4%.
For `Cc1nn(-c2ccccc2)c(Cl)c1/C=C/C(=O)c1ccc(F)cc1`, the growth is 4.28% (active).
With `CN1[C@@H]2CC[C@H]1/C(=C\c1ccccc1)C(=O)/C2=C/c1ccccc1` the figure was 19.2%; with `Nc1nc(Nc2ccccc2SSc2ccccc2Nc2nc(N)nc(-c3ccc(C(F)(F)F)cc3)n2)nc(-c2ccc(C(F)(F)F)cc2)n1`, -5.23% (active).
The figure for `CCOc1ccc(Nc2nc(-c3ccc4c(c3)NC(=O)CO4)cs2)cc1` is 64.6%; for `C/C(=N\Nc1cc(C)nc2ccc(Br)cc12)c1ccc([N+](=O)[O-])cc1` it is 1.78% (active); for `O=S(=O)(NCCNc1nccc(-c2c(-c3cccc(F)c3)nc3sccn23)n1)c1ccc(Br)cc1` it is 31.7%.
The figure for `O=C(Nc1cccc(C2=NCCN2)c1)c1ccc(-c2ccc(C(=O)Nc3cccc(C4=NCCN4)c3)cc2)cc1` is 72.4%; for `CCCNC(=O)Oc1ccc(/C(=C(\C)c2ccccc2)c2ccc(OCCCN(C)C)cc2)cc1` it is 4.87% (active).
As to `CCNC(=O)Oc1ccc(/C(=C(\C)c2ccccc2)c2ccc(OCCN3CCCCC3)cc2)cc1`, the growth is 4.98% (active).
The figure for `CCOC(=O)/C(C#N)=C1/NNC(=Nc2cccnc2)S1` is 118%; for `c1ccc(-c2c(-c3ccccc3)[n+](Cc3ccc4ccccc4c3)c(-c3cccc4ccccc34)n2Cc2ccc3ccccc3c2)cc1` it is -36.5% (active).
Turning to `Brc1ccc2[nH]cc(-c3cncn3CCc3ccccc3)c2c1`, the growth was 40.7%.
Consider `CCOC(=O)Oc1c(OC)cc(C(=O)c2ccc(OC)c(OC(=O)CCl)c2OC)cc1OC`, for which the growth was 29.4%.
With `O=S(=O)(NCCNc1nccc(-c2c(-c3cccc(O)c3)nc3occn23)n1)c1cccc(F)c1` the figure was 84.7%.
The figure for `CC(C)(C)c1ccc(NS(=O)(=O)c2ccc3nc(NC(=O)c4cnccn4)[nH]c3c2)cc1` is 4.26% (active); for `C=C(C)[C@@H]1CC[C@]2(C(=O)N[C@@H](Cc3ccccc3)C(=O)OC)CC[C@]3(C)[C@H](CC[C@@H]4[C@@]5(C)CCC(=O)C(C)(C)[C@@H]5CC[C@]43C)[C@@H]12` it is 85.3%; for `CCCOC(=O)N[C@H]1CCc2cc(OC)c(OC)c(OC)c2-c2ccc(SC)c(=O)cc21` it is 4.77% (active).
As for `N#CC1C(C#N)C(C(=O)c2ccc(Br)cc2)N2c3ccccc3C=CC12` (stereo not given), the growth is 34.9%.
